Where two headings read alike, the source gives them in different places.

What all share (set-up): species or system human, MV4-11 + K-562 + COLO205 + SK-N-BE2 + OVCAR-8
In one test the test system is EPHA2. The conditions noted are these: read-out: apparent Kd, n = 1.
For a further test, the system named is EPHA4. The conditions noted are these: read-out: apparent Kd, n = 1.
The subject of the next test is EPHB1. The following applies: read-out: apparent Kd, n = 1.
The test system of another test is EPHB2. The following applies: read-out: apparent Kd, n = 1.
The test system of a further test is EPHB4. The conditions noted are these: read-out: apparent Kd, n = 1.
The next test deals with NLK. The conditions noted are these: read-out: apparent Kd, n = 1.
In the next test the test system is PDGFRB. The conditions noted are these: read-out: apparent Kd, n = 1.
For the next test, the system named is TGFBR2. The conditions noted are these: read-out: apparent Kd, n = 1.
Another test deals with TAOK1. The following applies: read-out: apparent Kd, compound concentrations: 100 nM and 1000 nM (sheet 'Samples'), n = 1.
The subject of another test is PIK3CD. The following applies: read-out: apparent Kd, compound concentrations: 100 nM and 1000 nM (sheet 'Samples'), n = 1.
The next test relates to MAP4K5. The following applies: read-out: apparent Kd, n = 1.
The next test relates to MAPKAPK2. The following applies: read-out: apparent Kd, n = 1.
The next test relates to PRKD3. The conditions noted are these: read-out: apparent Kd, compound concentrations: 100 nM and 1000 nM (sheet 'Samples'), n = 1.
A further test relates to BUB1. The conditions noted are these: read-out: apparent Kd; compound concentrations: 100 nM and 1000 nM (sheet 'Samples'), CATDS: 7.2203356914043596E-3; n = 1.
The subject of a further test is CSNK1D. The conditions noted are these: read-out: apparent Kd; compound concentrations:100 nM and 1000 nM (sheet 'Samples'); n = 1.
Where [1] appears, read: compound concentrations:100 nM and 1000 nM (sheet 'Samples').

As to `Cl.Oc1cccc(Nc2ccnc3cc(-c4ccncc4)ccc23)c1` [GW494601A], the potency estimated from few doses in the test with EPHA2 (compound concentrations: 100 nM and 1000 nM (sheet 'Samples'), CATDS: 2.3824924917130601E-2) was 600 nM; with EPHA4 (compound concentrations: 100 nM and 1000 nM (sheet 'Samples'), CATDS: 3.3294473343985699E-2), 165 nM; in the test with EPHB1 (compound concentrations: 100 nM and 1000 nM (sheet 'Samples'), CATDS: 2.51104508673669E-2), 479 nM; in the test with EPHB2 (compound concentrations: 100 nM and 1000 nM (sheet 'Samples'), CATDS: 2.64855925277621E-2) it was 385 nM; with EPHB4 (compound concentrations: 100 nM and 1000 nM (sheet 'Samples'), CATDS: 3.7673587952975797E-2) it was 110 nM; with NLK (compound concentrations: 100 nM and 1000 nM (sheet 'Samples'), CATDS: 1.9274779311166401E-2), 1830 nM. For the same compound, the potency estimated from few doses in the test on PDGFRB (compound concentrations: 100 nM and 1000 nM (sheet 'Samples'), CATDS: 1.9069305404636899E-2) was 1970 nM; in the test on TGFBR2 (compound concentrations: 100 nM and 1000 nM (sheet 'Samples'), CATDS: 0.14921911016535599), 5.06 nM.
`COc1ccccc1CNC1=NC(=O)/C(=C/c2ccc3ncccc3c2)S1` [RO4503315-000]: the potency estimated from few doses in the test with TAOK1 (CATDS: 7.1757893284069299E-2) was 1130 nM.
On to `COc1ccc(-n2cnc3c(N)ncnc32)cc1` [SKF-97236], for which the potency estimated from few doses was 1970 nM in the test with PDGFRB (compound concentrations: 100 nM and 1000 nM (sheet 'Samples'), CATDS: 0.12494680251160301); 222 nM with PIK3CD (CATDS: 0.374681686981787).
Take `CCN(CC)CCOc1ccc(Nc2ncc3cc(-c4c(Cl)cccc4Cl)c(=O)n(C)c3n2)cc1` [SB-601273]: the potency estimated from few doses in the test with EPHA2 (setting [1]) was 30.3 nM; with EPHA4 (setting [1]), 162 nM; with EPHB1 (setting [1]), 10.6 nM; in the test on EPHB2 (setting [1]) it was 108 nM; in the test on EPHB4 (setting [1]), 30.2 nM; in the test with MAP4K5 (setting [1]), 2360 nM. In addition, the potency estimated from few doses was 320 nM with MAPKAPK2 (setting [1]), 1310 nM in the test on NLK (setting [1]), 576 nM in the test with PDGFRB (setting [1]) and 1260 nM in the test with TGFBR2 (setting [1]).
On to `NC(=O)c1cccc(Nc2nccc(Nc3cccc4[nH]ncc34)n2)c1` [GW782612X], for which, in the test on TGFBR2 (compound concentrations: 100 nM and 1000 nM (sheet 'Samples'), CATDS: 0.37560252723777299), the potency estimated from few doses is 17 nM.
`Cc1cccc(Nc2nc(NCCN)ncc2C(N)=O)c1` [GSK1292139B]: the potency estimated from few doses in the test with PRKD3 (CATDS: 6.9928558616796505E-2) was 1540 nM.
Turning to `Cc1ccc(O)cc1Nc1ccnc2cc(-c3ccc(CN4CCCCC4)o3)ccc12` [GW557777X], the potency estimated from few doses in the test with EPHA2 (compound concentrations: 100 nM and 1000 nM (sheet 'Samples'), CATDS: 3.25409539793877E-2) is 18.9 nM; in the test on EPHA4 (compound concentrations: 100 nM and 1000 nM (sheet 'Samples'), CATDS: 4.01782030303919E-2), 10.4 nM; with EPHB1 (compound concentrations: 100 nM and 1000 nM (sheet 'Samples'), CATDS: 9.2243435191231293E-2), 1.47 nM; in the test on EPHB2 (compound concentrations: 100 nM and 1000 nM (sheet 'Samples'), CATDS: 4.4697919041746297E-2) it was 7.87 nM; in the test with EPHB4 (compound concentrations: 100 nM and 1000 nM (sheet 'Samples'), CATDS: 5.8010916452344102E-2), 4.17 nM; with PDGFRB (compound concentrations: 100 nM and 1000 nM (sheet 'Samples'), CATDS: 1.4075910538655201E-2) it was 735 nM. In addition, the potency estimated from few doses in the test on PIK3CD (CATDS: 1.8513434924081099E-2) was 151 nM; with PRKD3 (CATDS: 1.7058744664209799E-2) it was 226 nM.
Regarding `CS(=O)(=O)CCNCc1ccc(-c2ccc3ncnc(Nc4ccc(OCc5cccc(F)c5)c(C(F)(F)F)c4)c3c2)o1` [GW576484X], the potency estimated from few doses in the test with MAPKAPK2 (compound concentrations: 100 nM and 1000 nM (sheet 'Samples'), CATDS: 5.1625153721040297E-2) is 1830 nM; with NLK (compound concentrations: 100 nM and 1000 nM (sheet 'Samples'), CATDS: 4.7895996711747497E-2), 2180 nM; in the test with TAOK1 (CATDS: 9.5612553502410894E-2), 618 nM.
As for `NC1=NC(=O)/C(=C/c2ccc3ncccc3c2)S1` [RO4569139-000], the potency estimated from few doses in the test with PRKD3 (CATDS: 6.7072777002688294E-2) was 1930 nM.
Regarding `COc1cc(Nc2ccnc3cc(-c4ccncc4)ccc23)cc(OC)c1OC.Cl` [GW494610A], the potency estimated from few doses in the test with EPHA2 (compound concentrations: 100 nM and 1000 nM (sheet 'Samples'), CATDS: 2.8855283068255098E-2) is 577 nM; with EPHB1 (compound concentrations: 100 nM and 1000 nM (sheet 'Samples'), CATDS: 2.3499572328162702E-2) it was 1250 nM; with MAP4K5 (compound concentrations: 100 nM and 1000 nM (sheet 'Samples'), CATDS: 2.1260288667502202E-2), 2030 nM; in the test on MAPKAPK2 (compound concentrations: 100 nM and 1000 nM (sheet 'Samples'), CATDS: 2.2209833673663099E-2) it was 1620 nM; in the test with NLK (compound concentrations: 100 nM and 1000 nM (sheet 'Samples'), CATDS: 5.2882757998729699E-2), 110 nM; in the test on PDGFRB (compound concentrations: 100 nM and 1000 nM (sheet 'Samples'), CATDS: 4.8396986719482699E-2) it was 136 nM.
On to `O=C1N=C(NCc2cccs2)SC1Cc1ccc2ncccc2c1` (stereo not drawn) [RO4629078-000], for which the potency estimated from few doses was 1930 nM in the test on BUB1; 342 nM in the test on EPHA2 (compound concentrations: 100 nM and 1000 nM (sheet 'Samples'), CATDS: 1.36009605508639E-2); 238 nM in the test on EPHA4 (compound concentrations: 100 nM and 1000 nM (sheet 'Samples'), CATDS: 1.66325304555619E-2); 272 nM with EPHB1 (compound concentrations: 100 nM and 1000 nM (sheet 'Samples'), CATDS: 1.5393002457868701E-2); 178 nM in the test with EPHB2 (compound concentrations: 100 nM and 1000 nM (sheet 'Samples'), CATDS: 1.9892167159836899E-2); 162 nM in the test with EPHB4 (compound concentrations: 100 nM and 1000 nM (sheet 'Samples'), CATDS: 2.1087498416613601E-2). Further, the potency estimated from few doses is 1750 nM in the test on PRKD3 (CATDS: 7.3913708056946199E-3) and 1730 nM in the test with TAOK1 (CATDS: 7.4050083824812101E-3).
With `Cc1nn(C)c2cc(N(C)c3ccnc(Nc4cccc(S(N)(=O)=O)c4)n3)ccc12.Cl` [GW770220A], in the test on NLK (compound concentrations: 100 nM and 1000 nM (sheet 'Samples'), CATDS: 0.27942165636777999), the potency estimated from few doses is 1030 nM.
With `Nc1nc(-c2cccnc2)c(-c2ccnc3ccccc23)s1` [GW684083X], the potency estimated from few doses in the test on CSNK1D was 2190 nM.

The values are drawn from publication PMC11062922 (Nature Chemical Biology, 2023).
